Data on 14 compounds can be found in ChEMBL document CHEMBL4513146, “CO-ADD screening of Karazin Kharkiv National University (Ukraine) compounds”.

Measured potencies and affinities stand elsewhere.

In this experiment the test system is Staphylococcus aureus. As to conditions: Concentration 32 ug.mL-1;; ASSAY_TEST Inhibition of Bacterial Growth; detection method Absorption (OD600); MEDIA CAMHB; plate type 384well; NBS; CORNING #3640; time 18 hr.
Consider `Cc1ccc(-c2cc3c4nnc(CCC(=O)NCc5ccc(F)c(Cl)c5)n4ccn3n2)cc1C`, for which the Inhibition is given as 9.12%. As for `CCCCc1ccc(NC(=O)Cn2nc3c(SC4CCCCC4)nccn3c2=O)cc1`, the Inhibition was -1.79%. In the case of `Cc1cccc(C)c1NC(=O)Cn1nc2c3cc(-c4ccc(Cl)cc4)nn3ccn2c1=O`, the Inhibition is recorded as -1.34%. Regarding `Cc1ccc(C)c(-c2cc3c4nnc(SCC(=O)Nc5cccc(Br)c5)n4ccn3n2)c1`, the Inhibition was determined as 0.42%.

With `Cc1nnc2c(SCC(=O)Nc3ccc(Br)cc3F)nc3ccccc3n12`, the Inhibition came to 1.94%.

`CCOC(=O)c1ccc(NC(=O)Cn2nc3ccc(SCc4ccc(Cl)cc4)nn3c2=O)cc1`: the Inhibition is listed as -0.24%.

Regarding `CCc1nnc2c(S(=O)(=O)N(Cc3cccc(OC)c3)c3ccc(F)cc3)cccn12`, the Inhibition is listed as -5.69%.

Regarding `Cc1cccc(NC(=O)Cn2nc3ccc(SC(C)(C)C)nn3c2=O)c1`, the Inhibition is on record as 3.72%. `O=C(CSc1nnc2c(=O)n(-c3cccc(F)c3)ccn12)Nc1ccc(Br)cc1F`: the Inhibition is recorded as 15.57%. In the case of `COc1ccccc1-n1ccn2c(SCC(=O)c3ccc(C)cc3C)nnc2c1=O` it was 6.26%. Regarding `COc1ccc(-c2cc3c4nnc(SCC(=O)Nc5ccc(OC)c(Cl)c5)n4ccn3n2)cc1`, the Inhibition stood at 3.66%.

Regarding `COc1ccc(NC(=O)Cn2nc3ccc(SC(C)(C)C)nn3c2=O)cc1OC`, the Inhibition came to 4.97%.

`CCOc1ccc(-n2ccn3c(SCC(=O)c4ccc(C)cc4C)nnc3c2=O)cc1`: the Inhibition is reported as 6.78%. With `COc1ccc(N(Cc2cccc(C)c2)S(=O)(=O)c2ccc3nnc(C)n3c2)cc1` the figure was 2.37%.

A word on the Inhibition: it is the change of the read-out against control, counted positive when it falls.
